# Values of other authors, collected in PubChem BioAssay AID977611.
# Structures can show the parent of a compound that is named as a salt. Screen size: about 3,900 compounds; about 3,900 (100%) were called active. Cut-off not given; nearly all actives show Kd up to about 4200 µM. The set was probably picked from earlier hits. The list shows a part of the results. Numbered stars: 1 amine (or outer) side, 2 acyl side, 3 side chain; on linkers, the order of the positions; unused ones are H or OH. Starred links: 1 amine or outer side, 2 acyl side, 3 side chain; linkers in the order of their positions; H or OH if unused. Where a SMILES comes first, the peptide text is derived from it. Non-standard residues stand in square brackets, D forms with d. Square brackets hold non-standard residues; d marks the D form. Residues, ends and D or L forms follow the SMILES beside them. Peptide text beside a SMILES is read from it. [ ]: non-standard residue; d: D form. * marks the point of attachment. X1 = O=C([C@H](Cc1ccc(O[P+](O)(O)O)cc1)N[*:1])[*:2]; Lys(Me3) = C[N+](C)(C)CCCC[C@H](N)C(=O)O; Orn(CH(NH2)2) = NC(N)NCCC[C@H](N)C(=O)O; Tfa = O=C(C(F)(F)F)*
# Test: PubChem AID 977611
# Conditions: PDB protein-ligand complexes, literature Kd
molecule,measurement,setting,value
NCc1csc2ccccc12,Kd,"protein: CATIONIC TRYPSIN, PDB entry 4abb",31 µM (active)
NCc1csc2ccc(Br)cc12,Kd,"protein: CATIONIC TRYPSIN, PDB entry 4abf",24 µM (active)
CO[C@H]1O[C@H](CNS(=O)(=O)c2c(C)cc(C)cc2C)[C@@H](O)[C@H](O)[C@@H]1O,Kd,"protein: FUCOSE-BINDING LECTIN PA-IIL, PDB entry 3zdv",3.3 µM (active)
NC(=O)C[C@H](NC(=O)CNC(=O)CNC(=O)[C@H](CCCNC(N)N)NC(=O)CNC(=O)CNC(=O)CNC(=O)CNC(=O)[C@@H](N)CO)C(=O)NCC(=O)NCC(=O)NCC(=O)NCC(=O)NCC(=O)NCC(=O)O (H-SGGGG[Orn(CH(NH2)2)]GGNGGGGGG-OH),Kd,"protein: Outer membrane porin 1a (Ia;b;F)(OmpF), PDB entry 3o0e",1.8 µM (active)
H-SGRGK(Ac)G-OH,Kd,"protein: ATPase family AAA domain-containing protein 2 ATAD2A bromodomain, PDB entry 4tt2",22 µM (active)
O=c1[nH]cnc2cc3nc(NCCN4CCCCC4)[nH]c3cc12,Kd,"protein: Queuine tRNA-ribosyltransferase TGT, PDB entry 4q4p",0.407 µM (active)
Nc1nc2cc3nc(NCCN4CCCCC4)[nH]c3cc2c(=O)[nH]1,Kd,"protein: Queuine tRNA-ribosyltransferase TGT, PDB entry 4q4o",0.0343 µM (active)
O=c1[nH]cnc2cc3nc(NCCN4CCOCC4)[nH]c3cc12,Kd,"protein: Queuine tRNA-ribosyltransferase TGT, PDB entry 4q4r",0.369 µM (active)
CNc1nc2cc3nc(N)[nH]c(=O)c3cc2[nH]1,Kd,"protein: Queuine tRNA-ribosyltransferase TGT, PDB entry 4q4s",0.112 µM (active)
O=c1[nH]cnc2cc3nc(NCc4cccs4)[nH]c3cc12,Kd,"protein: Queuine tRNA-ribosyltransferase TGT, PDB entry 4q4q",1.64 µM (active)
N#C/C(=C\c1ccncc1)C(=O)NCc1ccccc1,Kd,"protein: RIO-type serine/threonine-protein kinase Rio1, PDB entry 4jin",2.28 µM (active)
C[N+](C)(C)CCCC[C@H](N)C(=O)N[C@@H](CCC(N)=O)C(=O)O (H-[Lys(Me3)]-Gln-OH),Kd,"protein: Polycomb protein EED, PDB entry 3k26",400 µM (active)
C[C@@H](O)[C@H](N)C(=O)N[C@@H](CCCC[N+](C)(C)C)C(=O)N[C@@H](CCC(N)=O)C(=O)O (H-Thr-[Lys(Me3)]-Gln-OH),Kd,"protein: Os05g0196500 protein, PDB entry 4igq",30.1 µM (active)
CSCC[C@H](NC(=O)[C@H](CC(C)C)NC(=O)CNC(=O)[C@@H](NC(=O)[C@H](CC(N)=O)NC(=O)[C@H](CCC(=O)O)NC(=O)[C@H](Cc1ccc(O[P+](O)(O)O)cc1)NC(=O)[C@@H](N)C(C)C)C(C)C)C(=O)O (H-V[X1]ENVGLM-OH),Kd,"protein: Grb2 SH2 domain, pY-Clamp Ptpn11_pY580, PDB entry 4jmg",0.0015 µM (active)
H-TFKEVANAVKISASLM-OH,Kd,"protein: Calmodulin, PDB entry 2mg5",0.7 µM (active)
CC[C@H](C)[C@H](NC(=O)[C@H](CC(=O)O)NC(=O)[C@H](Cc1ccccc1)NC(=O)[C@H](CC(C)C)NC(=O)[C@H](CC(=O)O)NC(=O)CNC(=O)[C@@H](NC(=O)[C@@H](NC(=O)[C@H](CCCCN)NC(=O)[C@H](CC(C)C)NC(=O)[C@H](CCCNC(N)N)NC(=O)[C@H](CCCNC(N)N)NC(=O)[C@H](CO)NC(=O)[C@H](CC(C)C)NC(=O)[C@H](CC(N)=O)NC(=O)[C@H](CCC(=O)O)NC(=O)[C@H](CCSC)NC(=O)[C@@H](N)[C@@H](C)O)C(C)C)[C@@H](C)O)C(=O)N[C@@H](CCSC)C(=O)O (H-TMENLS[Orn(CH(NH2)2)][Orn(CH(NH2)2)]LKVTGDLFDIM-OH),Kd,"protein: M11, the BCL-2 Homolog of Murine Gamma-herpesvirus 68, PDB entry 3bl2",1.58 µM (active)
H-IGTDKELSDLLDFSAMFS-OH,Kd,"protein: eTAFH domain of AML1-ETO, PDB entry 2knh",7 µM (active)
O=C(O)C1(O)C[C@@H](O)C(O)[C@H](O)C1 (stereo partly specified),Kd,"protein: 3-dehydroquinate dehydratase (K170M mutation), PDB entry 4iuo",230 µM (active)
same,Kd,"protein: 3-dehydroquinate dehydratase, PDB entry 4gui",230 µM (active)
OC[C@H]1O[C@@H](Oc2ccc3c(c2)Oc2cc(O)ccc2N3)[C@H](O)[C@@H](O)[C@H]1O,Kd,"protein: PA-I galactophilic lectin, PDB entry 4lk7",9.1 µM (active)
CC(C)(C)OC(=O)N1CC(NC2NC(=O)c3cccnc3N2)C1 (stereo unspecified),Kd,"protein: PLASMINOGEN ACTIVATOR INHIBITOR 1, PDB entry 4aqh",0.29 µM (active)
Cc1nn(C)c2sc(C(=O)O)cc12,Kd,"protein: Pantothenate synthetase (T2A, E77G mutation), PDB entry 4fzj",700 µM (active)
CC(C)[C@H](NC(=O)[C@H](CO)NC(=O)[C@H](CCC(=O)O)NC(=O)[C@@H](N)CC(N)=O)C(=O)N[C@@H](CC(=O)O)C(=O)N[C@@H](Cc1ccc(O[P+](O)(O)O)cc1)C(=O)N[C@@H](CCCNC(N)N)C(=O)N[C@@H](C)C(=O)O (H-NESVD[X1][Orn(CH(NH2)2)]A-OH),Kd,"protein: E3 ubiquitin-protein ligase CBL, PDB entry 3bux",2.36 µM (active)
CC(C)[C@H](NC(=O)[C@@H](NC(=O)[C@@H](NC(=O)[C@H](CO)NC(=O)[C@H](Cc1ccc(O[P+](O)(O)O)cc1)NC(=O)[C@H](CCC(=O)O)NC(=O)[C@@H](NC(=O)[C@@H](NC(=O)[C@@H](N)CO)[C@@H](C)O)C(C)C)[C@@H](C)O)C(C)C)C(=O)N[C@@H](Cc1cnc[nH]1)C(=O)N[C@@H](CO)C(=O)O (H-STVE[X1]STVVHS-OH),Kd,"protein: Suppressor of cytokine signaling 3(SOCS3), PDB entry 2hmh",0.07 µM (active)
CC(C)[C@H](NC(=O)[C@H](C)NC(=O)[C@@H](N)CCCNC(N)N)C(=O)N[C@@H](CCC(=O)O)C(=O)N[C@@H](CC(N)=O)C(=O)N[C@@H](CCC(N)=O)C(=O)N[C@@H](Cc1ccc(O[P+](O)(O)O)cc1)C(=O)N[C@@H](CO)C(=O)N[C@@H](Cc1ccccc1)C(=O)O (H-[Orn(CH(NH2)2)]AVENQ[X1]SF-OH),Kd,"protein: CBL E3 ubiquitin protein ligase, PDB entry 1yvh",0.043 µM (active)
H-AAIFYLAG-OH,Kd,"protein: HIV-1 protease, PDB entry 2nxd",2.2 µM (active)
CC(C)C[C@H](NC(=O)[C@H](CC(C)C)NC(=O)[C@H](CCCCN)NC(=O)[C@H](CCCNC(N)N)NC(=O)[C@H](C)NC(=O)[C@@H]1CCCN1C(=O)[C@H](CC(=O)O)NC(=O)[C@H](Cc1ccc(O)cc1)NC(=O)[C@H](C)N)C(=O)O (H-AYDPA[Orn(CH(NH2)2)]KLL-OH),Kd,"protein: ALIX Bro1-V domains (KK268, 269YY mutant), PDB entry 2xs8",24.5 µM (active)
H-ADLIAYFKAATKF-OH,Kd,"protein: T cell receptor (TCR), PDB entry 1r5w",2.9 µM (active)
H-AASFIDAKKMP-OH,Kd,"protein: coatomer alpha subunit, PDB entry 4j8g",64.5 µM (active)
H-TIYNTTLKY-NH2,Kd,"protein: anti-human cytomegalovirus antibody 8f9, PDB entry 3eyf",0.094 µM (active)
H-ADLIAYPKAATKF-OH,Kd,"protein: T cell receptor (TCR), PDB entry 1r5v",33 µM (active)
CC[C@H](C)[C@H](NC(=O)[C@@H](NC(=O)[C@H](CO)NC(=O)[C@@H](NC(=O)[C@@H]1CCCN1C(=O)[C@H](CCCCNC(C)=O)NC(=O)[C@H](CCCN=C(N)N)NC(=O)[C@H](CO)NC(=O)[C@H](CC(N)=O)NC(=O)[C@H](C)N)[C@@H](C)O)[C@@H](C)CC)C(=O)O,Kd,"protein: Golgi-associated PDZ and coiled-coil motif-containing protein CAL PDZ (CALP) domain, PDB entry 4nmr",298 µM (active)
CC[C@H](C)[C@H](NC(=O)[C@@H](NC(=O)[C@H](CO)NC(=O)[C@@H](NC(=O)[C@H](CCCCNC(C)=O)NC(=O)[C@H](Cc1c[nH]c2ccccc12)NC(=O)[C@H](CCCN=C(N)N)NC(=O)[C@H](CO)NC(=O)[C@H](CC(N)=O)NC(=O)[C@H](C)N)[C@@H](C)O)[C@@H](C)CC)C(=O)O,Kd,"protein: Golgi-associated PDZ and coiled-coil motif-containing protein CAL PDZ (CALP) domain, PDB entry 4nmq",32.3 µM (active)
CC[C@H](C)[C@H](NC(=O)[C@H](CCCCNC(=O)C(F)(F)F)NC(=O)[C@H](CO)NC(=O)[C@@H](NC(=O)[C@@H]1CCCN1C(=O)[C@H](Cc1c[nH]c2ccccc12)NC(=O)[C@@H](N)CCCN=C(N)N)[C@@H](C)O)C(=O)O (H-RWPTSK(Tfa)I-OH),Kd,"protein: Golgi-associated PDZ and coiled-coil motif-containing protein CAL PDZ (CALP) domain, PDB entry 4nmt",14.1 µM (active)
CC[C@H](C)[C@H](NC(=O)[C@H](Cc1c[nH]c2ccccc12)NC(=O)[C@H](CCC(=O)O)NC(=O)[C@H](CC(N)=O)NC(=O)[C@@H](N)CO)C(=O)N[C@@H](CCC(N)=O)C(=O)N1CCC[C@H]1C(=O)N[C@@H](CCCNC(N)N)C(=O)N[C@@H](CC(C)C)C(=O)N1CCC[C@H]1C(=O)N[C@H](C=O)CCC(N)=O (H-SNEWIQP[Orn(CH(NH2)2)]LPQ-aldehyde),Kd,"protein: Ephrin type-B receptor 2, PDB entry 2qbx",6 µM (active)
CC[C@H](C)[C@H](NC(=O)[C@@H](NC(=O)[C@H](CO)NC(=O)[C@@H](NC(=O)[C@@H]1CCCN1C(=O)[C@H](Cc1c[nH]c2ccccc12)NC(=O)[C@H](CCCNC(N)N)NC(=O)[C@H](CO)NC(=O)[C@H](CC(N)=O)NC(=O)[C@H](C)N)[C@@H](C)O)[C@@H](C)CC)C(=O)O,Kd,"protein: Golgi-associated PDZ and coiled-coil motif-containing protein, PDB entry 4e34",0.97 µM (active)
H-RWPTSK(Ac)I-OH,Kd,"protein: Golgi-associated PDZ and coiled-coil motif-containing protein CAL PDZ (CALP) domain, PDB entry 4nmo",14.9 µM (active)
C[C@@H](O)[C@@H](C=O)[C@H]1CC(S)=C(C(=O)O)N1,Kd,"protein: Probable L,D-transpeptidase LdtA, PDB entry 4jmx",0.0621 µM (active)
CC1=C(/C=C/C(C)=C/C=C/C(C)=C/CO)C(C)(C)CCC1,Kd,"protein: bovine beta-lactoglobulin, PDB entry 1gx8",0.43 µM (active)
C/C=C(C)/C=C/C=C(C)/C=C/C1=C(C)CCCC1(C)C,Kd,"protein: Cellular retinoic acid-binding protein 2 (R111K, R132L, Y134F, T54V, R59W mutation), PDB entry 4i9s",0.162 µM (active)
same,Kd,"protein: Cellular retinoic acid-binding protein 2 (R111K, R132L, Y134F, T54V, R59W, A32W mutation), PDB entry 4i9r",0.112 µM (active)
